Data reported in ChEMBL document CHEMBL3988442, “University of Dundee, Small-Polar-MMV Screening Library” (2021).
The whole screen tested about 48,000 compounds, of which about 13,000 (27%) showed an effect of 50% or more. The list shows a part of the results.

These compounds were tested on Wolbachia pipientis (assay: Anti-Wolbachia Cell-Based Screen). Conditions: 5 µM.
Format: functional
Parameters: scale not given: in the data most compounds retested in dose-response had high values

Point of comparison: `O=S(=O)(NCC1(O)CCOc2ccccc21)c1cccs1` (centres undefined), “Percent Effect” value -3.854%. Against it:
- CC(C(=O)N(C)Cc1ccc(Br)o1)n1cncn1 (centres undefined) — lower, -10.62%
- CCCn1nccc1NC(=O)c1ccc(Cl)c(N2CCNC2=O)c1 — lower, -10.44%
- Cc1ccc(CN(C(=O)C(C)NC(N)=O)C2CC2)cc1C (centres undefined) — higher, 10.7%
- COCCN(Cc1ccccc1Cl)C(=O)c1c(C)cc(C)[nH]c1=O — higher, 2.486%
- CC(C)NC(=O)N(Cc1cc(O)nc2ccccc12)C(C)C — higher, 134.4%
- COCCCN(Cc1cc(O)nc2ccccc12)C(=O)NC(C)C — higher, 116.8%
- CC(C)N(Cc1ccc(C#N)cc1)C(=O)Nc1ccccn1 — higher, 7.153%
- COCCN(Cc1cc(O)nc2ccccc12)C(=O)NC(C)C — higher, 129.1%
- COCCN(Cc1ccc(F)cc1Cl)C(=O)c1ccccn1 — higher, -0.554%
- CC(C)N(CC(N)=O)Cc1csc(Cc2ccccc2)n1 — lower, -4.617%
- CCCN(Cc1ccccc1O)C(=O)Nc1cnn(CCOC)c1 — higher, -1.283%
- COCCCN(Cc1ccncc1)C(=O)C1COc2ccccc2C1 (centres undefined) — lower, -18.33%
- Cc1cc(=O)c(C(=O)Nc2cccc(CCN3CCCC3)c2)c[nH]1 — lower, -5.108%
- O=C(O)CSc1nnc(-c2ccn[nH]2)n1-c1cccc(C(F)(F)F)c1 — higher, -2.54%
- COc1ccc(-c2nc(C3(NC(=O)OC(C)(C)C)CCC3)no2)cn1 — higher, 3.682%
- COc1ccc(C(=O)NCCNC(=O)c2cncnc2C)cc1 — higher, -1.399%
- O=C(COC1CCCCC1)Nc1ccn(Cc2cccnc2)n1 — higher, 3.333%
- CC1=C[C@@H](CC#N)[C@H](C(C)C)C[C@H]1CC(=O)N1CCN(C)CC1 — higher, 13.63%
- Oc1cccc(-c2cc(CC3(N(CC4CC4)CC4CC4)COC3)no2)c1 — higher, 2.791%
- CC(C)=CCS(=O)(=O)Cc1noc(CC(C)C)n1 — lower, -4.798%
- COCCN1C[C@H]2CCN(C(=O)Nc3ccccc3C)CC[C@H]2S1(=O)=O — lower, -14.97%
- COCCN1C[C@@H](C)[C@@]2(COCCN(C(=O)c3cccs3)C2)C1.O=C(O)C(F)(F)F — higher, 3.824%
- COCCN1C2(CCN(C(=O)c3cccs3)C2)c2ccccc2S1(=O)=O (centres undefined) — higher, 112.6%
- CCNC(=O)N1CCC2(C1)c1ccccc1S(=O)(=O)N2CCOC (centres undefined) — higher, 101.2%
- COCC(=O)N1CCC2(CCC(C(=O)N3CCCC3)O2)CC1 (centres undefined) — lower, -11.51%
- O=C(c1ccccn1)N1CCN(C(c2ccccc2)C(F)(F)F)CC1 (centres undefined) — higher, 20.54%
- O=C(c1ccccn1)N1CCC2(COc3ncccc3S(=O)(=O)N2)C1 (centres undefined) — higher, 107.8%
- O=C(c1ccc(Cl)s1)N1CC(c2nc(-c3ccc[nH]c3=O)no2)C1 — higher, -1.237%
- O=C(C1CCCC1)N1CC[C@]2(O)CCN(Cc3ncccn3)C[C@@H]2C1 — lower, -5.051%
- O=C(c1ccncc1)N1CCC2(COc3ncccc3S(=O)(=O)N2)C1 (centres undefined) — higher, 101.3%
- O=C(c1ccc(Cl)s1)N1CCC2(COc3ncccc3S(=O)(=O)N2)C1 (centres undefined) — higher, 106.8%
- O=C1CCC2(CCCN(C(=O)C3CCCC3)C2)CN1CCc1c[nH]cn1 (centres undefined) — lower, -4.42%
- O=C(O)C(F)(F)F.O=S1(=O)NCC2(CCN(c3ncccn3)CC2)COc2ccccc21 — higher, 7.267%
- O=C(c1ccoc1)N1CCC2(C1)CN(c1ncccn1)C2 — higher, -1.221%
- O=C(C1CCCCC1)N1CCC2(COc3ncccc3S(=O)(=O)N2)C1 (centres undefined) — higher, 116.2%
- O=C(O)C(F)(F)F.O=C(c1ccncc1)N1CCC2(CC1)C(=O)Nc1ccccc12 — lower, -18.03%
- CCC(CC)NC(=O)NCc1ccnc(-n2ccnc2C)c1 — lower, -7.702%
- COCCN1CCN(C(=O)C[C@@H]2C[C@@H](C(C)C)[C@H](CO)C=C2C)CC1 — higher, -1.318%
- CC(=O)Nc1ncc(S(=O)(=O)N2CCC(C)CC2)s1 — lower, -4.256%
- COCCN(C)C(=O)c1ccc2onc(-c3coc(C)n3)c2c1 — higher, 3.529%
- CC(C)Cc1noc(CN(C)C(=O)C2COc3ccccc3C2)n1 (centres undefined) — higher, -0.9273%
- O=C(CN1CC(c2nc(C3CC3)no2)C1)NCC1CCCO1.O=C(O)C(=O)O (centres undefined) — higher, 11.2%
- Cc1ccc(CN2CC3(CCN(C(=O)c4cscn4)C3)C2)s1.O=C(O)C(F)(F)F — lower, -3.969%
- O=C(c1cscn1)N1CCC2(COc3ncccc3S(=O)(=O)N2)C1 (centres undefined) — higher, 87.78%
- O=C(c1cscn1)N1CCC2(CC1)CCN(S(=O)(=O)c1ccccc1)C2 — higher, -2.013%
- COCC(=O)N1CCCn2c(CN3CCOCC3)nnc2C1.O=C(O)C(F)(F)F — higher, 114.9%
- Fc1cnc(N2CCCn3c(CN4CCOCC4)nnc3C2)nc1.O=C(O)C(F)(F)F.O=C(O)C(F)(F)F — higher, -2.409%
- O=C(C1CCCO1)N1CCCn2c(nnc2Cn2ccnc2)C1.O=C(O)C(F)(F)F (centres undefined) — lower, -15.24%
- COCC(=O)N1CCCn2c(CN3CCCCC3)nnc2C1.O=C(O)C(F)(F)F — lower, -12.43%
- O=C(CC1CC1)N1CCCn2c(nnc2Cn2cccc2)C1 — lower, -9.469%
- O=C(C1CCCO1)N1CCCn2c(nnc2Cn2cccc2)C1 (centres undefined) — lower, -19.79%
- COCC(=O)N1CCCn2c(CN3CCCC3)nnc2C1 — higher, 85.92%
- COCC(=O)N1CCCn2c(CN3CCCC3=O)nnc2C1 — higher, 88.29%
- CCOCC(=O)N1CCCn2c(nnc2Cn2cccc2)C1 — higher, 93.36%
- O=C(O)C(F)(F)F.O=C(O)C(F)(F)F.O=C(c1ccncc1)N1CCCn2c(CN3CCCC3)nnc2C1 — lower, -6.384%
- CCc1nc(CCNC(=O)C2CCOC2)sc1C (centres undefined) — lower, -3.855%
- Cc1cc(N2CCN(C(=O)C(C)n3ccnc3C(C)C)CC2)cc(C)n1 (centres undefined) — higher, 8.833%
- CCOCC(=O)N1CCCn2c(CN3CCCCC3)nnc2C1 — higher, 101.4%
- CCOCC(=O)N1CCCn2c(CN3CCOCC3)nnc2C1 — higher, 89.68%
- Cc1nc2cc(F)cc(C(=O)N3CCN(CC(C)O)CC3)c2nc1C (centres undefined) — lower, -10.08%
- CNc1cncc(C2CCN(C(=O)c3coc(C)n3)CC2)n1 — higher, 81.53%
- CNc1cncc(C2CCN(C(=O)c3cnco3)CC2)n1 — higher, 87.6%
- COCCN(Cc1ccco1)Cc1nc(-c2ccc(C)c(F)c2)no1 — higher, -0.2442%
- CC1Oc2ccc(S(=O)(=O)NCCCn3ccnc3)cc2NC1=O (centres undefined) — higher, -3.003%
- CCC(C)(C)NCc1nc(C(C)(C)NC(=O)OC(C)(C)C)no1 — higher, 2.253%
- CCN(C(=O)c1nc2c(s1)CCCN2c1ccc(C)nn1)C(C)C — higher, 87.32%
- Cc1ccc(N2CCCc3sc(C(=O)NCc4cccnc4)nc32)nn1 — higher, 10.28%
- COCCNC(=O)c1nc2c(s1)CCCN2c1ccc(C)nn1 — higher, 1.037%
- COCCN(C)C(=O)c1nc2c(s1)CCCN2c1ccc(C)nn1 — higher, 96.15%
- Cc1ccc(N2CCCc3sc(C(=O)NCc4ccncc4)nc32)nn1 — higher, -3.066%
- COCCN(C)C(=O)c1nc2c(s1)CCCN2c1ncccn1 — higher, -1.851%
- N#Cc1cccc(CN2CC3(CCCCN3c3cccnc3)CC2=O)c1.O=C(O)C(F)(F)F (centres undefined) — higher, 9.304%
- CC(C)CN1C[C@@H]2CN(c3cnccn3)C[C@@H]2C1=O — lower, -19.41%
- CN1CCc2cc(C(CNS(=O)(=O)c3cccs3)N3CCCC3)ccc21 (centres undefined) — lower, -7.457%
- O=S(=O)(NCC(c1ccsc1)N1CCCCCC1)c1cccs1 (centres undefined) — higher, 116.8%
- CCC(CO)N(Cc1cccs1)C(=O)CNS(=O)(=O)c1cccs1 (centres undefined) — higher, 5.395%
- O=C(CSc1ccc2c(c1)OCCO2)NS(=O)(=O)c1cccs1 — higher, 5.144%
- CN(C)c1ccc(C(CNS(=O)(=O)c2cccs2)N2CCCC2)cc1 (centres undefined) — higher, 108.3%
- O=C(CN1CCN(C(=O)c2cccc(-c3ccoc3)c2)CC1)C1CC1 — higher, -1.743%
- Cc1ccc(C2CSCCN2C(=O)c2ccsc2)o1 (centres undefined) — higher, 6.011%
- CN(C)CC1CSCCCN1C(=O)Nc1ccc(C(C)(C)C)cc1 (centres undefined) — lower, -13.3%
- CN(C)CC1CSCCCN1C(=O)c1ccsc1 (centres undefined) — higher, 106.6%
- CN(C)CC1CSCCCN1S(=O)(=O)c1ccc(C(F)(F)F)cc1 (centres undefined) — higher, 1.872%
- CN(C)CC1CSCCCN1C(=O)c1ccc(=O)[nH]c1 (centres undefined) — higher, 13.95%
- CN(C)CC1CSCCCN1C(=O)c1cccc(C(F)(F)F)c1 (centres undefined) — higher, 90.72%
- CN(C)CC1CSCCCN1C(=O)c1ccc(-c2ccccc2)cc1 (centres undefined) — higher, 105.9%
- CN(C)CC1CSCCCN1C(=O)c1ccc(-n2cccc2)cc1 (centres undefined) — higher, 106.7%
- CN(C)CC1CSCCCN1C(=O)c1ccc(C(C)(C)C)cc1 (centres undefined) — higher, 10.83%
- CN(C)CC1CSCCCN1S(=O)(=O)Cc1ccc(C(F)(F)F)cc1 (centres undefined) — lower, -4.653%
- CN(C)CC1CSCCCN1S(=O)(=O)Cc1cccc(F)c1 (centres undefined) — higher, 24.8%
- CC(O)CN1CCC(CNCc2cccc(OC(C)C)c2)CC1 (centres undefined) — lower, -7.306%
- CC(c1nc(-c2ccccc2)no1)N1CC(n2cccn2)C1 (centres undefined) — lower, -11.21%
- COc1ccc(CN(C)c2ccc(-c3nccn3C)nn2)cc1OC — lower, -9.583%
- O=C(Nc1nnn[nH]1)c1ccc(I)c(F)c1 — higher, 14.38%
- CC(C)Oc1ccc(C(=O)N2CCCSCC2CN(C)C)cc1 (centres undefined) — higher, 112.1%
- Cc1ccc(C2CSCCN2C(=O)c2ccc(C(N)=O)cc2)o1 (centres undefined) — lower, -7.519%
- Cc1cccc(OCC2CCCN(C(=O)CN(C)C3CCNCC3)C2)c1 (centres undefined) — higher, -1.159%
- CC(C)NC(=O)C1CCC2(CCN(Cc3cnn(C)c3)CC2)C1.O=C(O)C(F)(F)F (centres undefined) — lower, -6.614%
